The values that follow come from PubChem BioAssay AID1540 (National Center for Advancing Translational Sciences (NCATS), 2009).

“And” between values parts separate entries of the source, which are not always exact repeats. Identical values can stand only once. Results filed as inconclusive are left out. The source made the active and inactive calls. Calls follow the shape of the dose curve; as a rule, active = well fitted activation curve with a large enough effect; inconclusive = small, poorly fitted or top-dose-only effect, or effect the other way; inactive = flat fitted curve, though single readings scatter.

Pyruvate kinase PKM (Homo sapiens), sequence (P14618 whole entry, looked up, canonical isoform): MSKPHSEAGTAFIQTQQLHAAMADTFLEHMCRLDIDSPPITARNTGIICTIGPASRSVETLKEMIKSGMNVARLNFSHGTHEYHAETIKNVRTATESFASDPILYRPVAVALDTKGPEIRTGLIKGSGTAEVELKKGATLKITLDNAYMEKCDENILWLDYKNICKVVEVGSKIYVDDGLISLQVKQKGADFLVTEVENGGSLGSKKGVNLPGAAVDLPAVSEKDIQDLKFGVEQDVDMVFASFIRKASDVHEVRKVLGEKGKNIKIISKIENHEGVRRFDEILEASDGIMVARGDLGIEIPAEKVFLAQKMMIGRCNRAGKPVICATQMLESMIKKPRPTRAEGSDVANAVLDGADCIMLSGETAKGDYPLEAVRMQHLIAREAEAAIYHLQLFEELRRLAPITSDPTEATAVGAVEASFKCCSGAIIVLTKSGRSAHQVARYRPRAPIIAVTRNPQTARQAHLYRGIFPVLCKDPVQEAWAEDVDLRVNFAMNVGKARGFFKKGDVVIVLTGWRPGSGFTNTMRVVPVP

The assay concerns the target Pyruvate kinase PKM (Homo sapiens) (UniProt P14618). The assay is described as follows: Secondary assay for Activators of Human Pyruvate Kinase M2 isoform. Conditions: purified hPK-M2, LDH-coupled NADH fluorescence kinetic; series mostly up to 57.5 µM. From the text:
Confirmatory assay NIH Chemical Genomics Center [NCGC] Matthew G. Vander Heiden, M.D., Ph.D. [Harvard Medical School, 77 Avenue Louis Pasteur, Boston, MA 02115] NCGC Assay Overview: Human pyruvate kinase muscle 2 (hPK-M2)enzyme was supplied as a highly purified (>95% pure) preparation from Harvard Medical School and a secondary assay was used to evaluate compounds. This assay couples the formation of pyruvate from hPK-M2 using lactate dehydrogenase (LDH) and NADH. The depletion of NADH is followed in a fluorescent-based kinetic assay that follows the formation of pyruvate to lactate, as catalyzed LDH (described by Hannaert et al., 2002)1 Pyruvate kinase substrates, PEP and ADP, were present in the assay at 0.1 mM and 4 mM respectively. In this kinetic assay initial rates were determined by following the fluorescence of NADH depletion.
NCGC Assay Protocol Summary: Three uL of substrate mix (final concentration, 50 mM Tris-Cl pH 8.0, 200 mM KCl, 15 mM MgCl2, 0.1 mM PEP, 4.0 mM ADP, and 0.2 mM NADH) was dispensed into black-solid 1536 well plates. 23 nL of compounds were delivered by a pin tool and 1 uL of enzyme mix (final concentrations, 10 nM hPK-M2 and 1 uM of LDH) was added. Plates were immediately placed in ViewLux (Perkin Elmer) and NADH fluorescence was determined at 30 second exposure intervals for between 3 and 6 minutes. Data were normalized to the uninhibited and EC100 activation using known activators such as fructose-bis-phosphate.
As to `COc1ccc(Cn2ncc3c4sc(C)cc4n(C)c3c2=O)cc1`, the Potency was 199 nM (active). Next, `CC(=O)Nc1cccc(S(=O)(=O)N2CCCN(S(=O)(=O)c3ccc4c(c3)OCCO4)CC2)c1`: 819 nM (active); `COc1cccc(S(=O)(=O)N2CCN(S(=O)(=O)c3ccc4c(c3)OCCO4)CC2)c1`: 562 nM (active). Under `CCNc1cccc(S(=O)(=O)N2CCN(S(=O)(=O)c3ccc4c(c3)OCCO4)CC2)c1` stands “inactive”; under `Cc1cc2c(s1)c1cnn(Cc3ccc(Cl)cc3)c(=O)c1n2C`, 1120 nM (active).

On to `O=S(=O)(c1ccc2c(c1)OCCO2)N1CCN(S(=O)(=O)c2cccc[n+]2[O-])CC1`, for which the Potency is 4470 nM (active).

Regarding `O=S(=O)(c1ccc2c(c1)OCCCO2)N1CCN(S(=O)(=O)c2c(F)cccc2F)CC1`, the Potency was 501 nM (active). Under `O=S(=O)(c1cccc(F)c1)N1CCN(S(=O)(=O)c2ccc3c(c2)OCCO3)CC1` stands 1000 nM (active); under `CC(=O)Nc1ccc(S(=O)(=O)N2CCCN(S(=O)(=O)c3ccc4c(c3)OCCO4)CC2)cc1`, 2590 nM (active). Regarding `Cc1ccc(Cn2ncc3c4sc(C)cc4n(C)c3c2=O)cc1`, the Potency is 1260 nM (active). Next, `O=S(=O)(c1ccc2c(c1)OCO2)N1CCN(S(=O)(=O)c2c(F)cccc2F)CC1`: 708 nM (active); `O=S(=O)(c1ccc2c(c1)OCCO2)N1CCN(S(=O)(=O)c2ccccc2F)CC1`: 316 nM (active); `Nc1cccc(S(=O)(=O)N2CCN(S(=O)(=O)c3ccc4c(c3)OCCO4)CC2)c1`: 146 nM (active).

Regarding `COc1cc(F)c(S(=O)(=O)N2CCCN(S(=O)(=O)c3cccc(N)c3)CC2)c(F)c1`, the Potency is 146 nM (active) and 1.16 µM (active). Next, `O=S(=O)(c1ccc2c(c1)OCCO2)N1CCN(S(=O)(=O)c2c(F)ccc(O)c2F)CC1`: 355 nM (active). Under `Cc1cc2c(s1)c1cnn(Cc3c(F)c(F)cc(F)c3F)c(=O)c1n2C` stands 398 nM (active). Under `Cn1c2cc(B(O)O)sc2c2cnn(Cc3c(F)cccc3Cl)c(=O)c21` stands 6310 nM (active); under `O=C(O)Cc1cc(F)c(S(=O)(=O)N2CCN(S(=O)(=O)c3ccc4c(c3)OCCO4)CC2)cc1F`, 14100 nM (active).

As for `CS(=O)(=O)Nc1cccc(-c2cc(F)c(S(=O)(=O)N3CCN(S(=O)(=O)c4ccc5c(c4)OCCO5)CC3)cc2F)c1`, the Potency result was “inactive”. Under `CCCc1cc(F)c(S(=O)(=O)N2CCN(S(=O)(=O)c3ccc4c(c3)OCCO4)CC2)cc1F` stands 8910 nM (active).

Turning to `COc1cc2c(s1)c1cnn(Cc3ccccc3F)c(=O)c1n2C`, the Potency is 158 nM (active). Next, `CC(C)c1cc2c(s1)c1cnn(Cc3ccccc3F)c(=O)c1n2C`: 1410 nM (active). Next, `CSc1cc2c(s1)c1cnn(Cc3ccccc3F)c(=O)c1n2C`: 708 nM (active). As for `Cn1c2cc(Br)sc2c2cnn(Cc3c(F)cccc3F)c(=O)c21`, the Potency was 631 nM (active). Next, `Cc1cc2c(s1)c1cnn(Cc3ccccc3)c(=O)c1n2C`: 199 nM (active).

Regarding `O=S(=O)(c1ccc(Cl)cc1)N1CCN(S(=O)(=O)c2ccc3c(c2)OCCO3)CC1`, the Potency is 1120 nM (active).

Consider `Nc1ccc(S(=O)(=O)N2CCN(S(=O)(=O)c3ccc4c(c3)OCCO4)CC2)cc1`, for which the Potency was 163 nM (active).

For the compound `COc1cc(F)c(S(=O)(=O)N2CCN(S(=O)(=O)c3ccc(NC(C)=O)cc3)CC2)c(F)c1`, the Potency is 14600 nM (active). Under `Cn1c2ccsc2c2cnn(Cc3ccc(F)cc3)c(=O)c21` stands 562 nM (active); under `O=S(=O)(c1ccc2c(c1)OCCO2)N1CCCN(S(=O)(=O)c2c(F)cccc2F)CC1`, 891 nM (active). Next, `Cc1cc2c(s1)c1cnn(Cc3ccccc3Cl)c(=O)c1n2C`: 562 nM (active); `Nc1ccc(S(=O)(=O)N2CCCN(S(=O)(=O)c3ccc4c(c3)OCCO4)CC2)cc1`: 366 nM (active). Under `COc1cc(F)c(S(=O)(=O)N2CCCN(S(=O)(=O)c3ccc4c(c3)OCCO4)CC2)c(F)c1` stands 58 nM (active); under `Cc1cc2c(s1)c1cnn(Cc3ccc(C(F)(F)F)cc3)c(=O)c1n2C`, 2240 nM (active). Consider `Cn1c2cc(S(C)=O)sc2c2cnn(Cc3ccccc3F)c(=O)c21` (stereo not given), for which the Potency was 398 nM (active). Next, `COc1cc(F)c(S(=O)(=O)N2CCCN(S(=O)(=O)c3cccc(NC(C)=O)c3)CC2)c(F)c1`: 2910 nM (active).

As for `O=S(=O)(c1ccc2c(c1)OCCO2)N1CCN(S(=O)(=O)c2cc(F)c(Br)cc2F)CC1`, the Potency is 708 nM (active). Next, `O=S(=O)(c1ccc2c(c1)OCCO2)N1CCN(S(=O)(=O)c2ccc(F)cc2F)CC1`: 501 nM (active); `C=Cc1cc(F)c(S(=O)(=O)N2CCN(S(=O)(=O)c3ccc4c(c3)OCCO4)CC2)cc1F`: 2000 nM (active); `COC/C=C/c1cc(F)c(S(=O)(=O)N2CCN(S(=O)(=O)c3ccc4c(c3)OCCO4)CC2)cc1F`: 17800 nM (active).
